Results as given in publication PMC5540273 (PLoS ONE, 2017).

What was measured:
Details in all cases: concentration: 1 μM, replicates: in singlicate; n = 1
DCAMKL2 = test system: T1, DCAMKL2
T1 construct: gene DCLK2

DCAMKL3 = test system: T2, DCAMKL3
T2 construct: gene DCLK3

DDR1 = test system: DDR1
DDR2 = test system: DDR2
DLK = test system: T3, DLK
T3 construct: gene MAP3K12

DMPK2 = test system: T4, DMPK2
T4 construct: gene CDC42BPG

DMPK = test system: DMPK
DRAK1 = test system: T5, DRAK1
T5 construct: gene STK17A

DRAK2 = test system: T6, DRAK2
T6 construct: gene STK17B

DYRK1A = test system: DYRK1A
DYRK1B = test system: DYRK1B
DYRK2 = test system: DYRK2
EGFR = test system: EGFR
EIF2AK1 = test system: EIF2AK1
EPHA1 = test system: EPHA1
EPHA2 = test system: EPHA2
EPHA3 = test system: EPHA3
EPHA4 = test system: EPHA4
EPHA5 = test system: EPHA5
EPHA6 = test system: EPHA6
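Also: KINOMEscan kinase panel screen.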

Row | Compound | %Inh (DCAMKL2) [%] | %Inh (DCAMKL3) [%] | %Inh (DDR1) [%] | %Inh (DDR2) [%] | %Inh (DLK) [%] | %Inh (DMPK2) [%] | %Inh (DMPK) [%] | %Inh (DRAK1) [%] | %Inh (DRAK2) [%] | %Inh (DYRK1A) [%] | %Inh (DYRK1B) [%] | %Inh (DYRK2) [%] | %Inh (EGFR) [%] | %Inh (EIF2AK1) [%] | %Inh (EPHA1) [%] | %Inh (EPHA2) [%] | %Inh (EPHA3) [%] | %Inh (EPHA4) [%] | %Inh (EPHA5) [%] | %Inh (EPHA6) [%]
1 | COc1cc(Nc2nccc(N3CCC(NC(=O)Nc4cccc(C(C)=O)c4)C3)n2)cc(OC)c1OC (centres unmarked) [GSK1379753] | 0 | 0 | 6 | 8 | 42 | 25 | 0 | 0 | 10 | 14 | 67 | 21 | 22 | 0 | 5 | 0 | 0 | 3 | 0 | 8
2 | COCCOCCOc1cc2ncc3c4ccc(C#N)cc4[nH]c3c2cc1OC | 14 | 66 | 0 | 0 | 71 | 0 | 3 | 100 | 100 | 99 | 72 | 70 | 12 | 0 | 15 | 33 | 0 | 23 | 11 | 25
3 | Cl.Cl.NCC(C(=O)Nc1cc(Br)c(-c2ccnc3[nH]ccc23)s1)c1ccccc1 (centres unmarked) [GSK1269851] | 3 | 0 | 0 | 0 | 4 | 0 | 27 | 98.8 | 0 | 50 | 33 | 78 | 27 | 0 | 83 | 4 | 48 | 28 | 0 | 32
4 | c1ccc(-c2n[nH]cc2Nc2ccnc3ccccc23)nc1 [GW694077] | 0 | 12 | 0 | 10 | 74 | 0 | 0 | 99.4 | 0 | 99.9 | 100 | 90 | 15 | 0 | 0 | 0 | 0 | 4 | 0 | 0
5 | O=C(Nc1n[nH]c2nc(-c3ccc(O)cc3)ccc12)C1CC1 [SB-710363] | 0 | 76 | 0 | 27 | 0 | 0 | 0 | 93.4 | 26 | 62 | 65 | 97.2 | 0 | 0 | 0 | 0 | 16 | 3 | 0 | 17
6 | COc1cc(Nc2nccc(-c3c(-c4cccc(NC(=O)c5c(F)cccc5F)c4)nn4ccccc34)n2)cc(OC)c1OC [GSK323521] | 11 | 11 | 90.3 | 61 | 3 | 49 | 9 | 0 | 0 | 13 | 0 | 0 | 38 | 39 | 12 | 16 | 0 | 0 | 21 | 3
7 | COc1cc(Nc2ncc3c(C)nc(-c4cc5ccccc5[nH]4)n3n2)cc(OC)c1OC [GW869516] | 0 | 0 | 52 | 52 | 22 | 0 | 0 | 30 | 10 | 85 | 81 | 0 | 0 | 0 | 41 | 49 | 7 | 46 | 16 | 0
8 | C[C@@H]1CC[C@@H](C(=O)Nc2ccccc2)CN1c1cc(-c2ccc3c(N)n[nH]c3c2)nc(N)n1 [GSK2286062] | 17 | 0 | 1 | 22 | 17 | 0 | 0 | 18 | 0 | 3 | 0 | 3 | 43 | 0 | 1 | 17 | 2 | 0 | 0 | 0
9 | O=C(Nc1cccc(-c2nn3ccccc3c2-c2ccnc(Nc3cccc(C(F)(F)F)c3)n2)c1)c1c(F)cccc1F [GSK292658] | 0 | 0 | 99.3 | 50 | 2 | 49 | 0 | 0 | 0 | 9 | 1 | 3 | 98.2 | 0 | 5 | 8 | 0 | 5 | 0 | 7
10 | Cl.NC(=O)c1cccc(Nc2nccc(Nc3ccc(Oc4c(Cl)cccc4Cl)c(Cl)c3)n2)c1 [GW659009] | 0 | 0 | 0 | 0 | 0 | 64 | 0 | 0 | 0 | 3 | 0 | 6 | 99.5 | 13 | 0 | 0 | 0 | 0 | 0 | 0
11 | COc1ccc(Nc2nccc(N3CCC(NC(=O)Nc4cccc(OC)c4)C3)n2)cc1 (centres unmarked) [GSK1379742] | 0 | 13 | 8 | 24 | 46 | 0 | 0 | 8 | 0 | 4 | 0 | 0 | 20 | 0 | 10 | 0 | 0 | 1 | 0 | 8
12 | COc1cccc(C2=C(Nc3ccc(Cl)c(C(=O)O)c3)C(=O)NC2=O)c1 [SB-390769] | 20 | 1 | 0 | 36 | 0 | 0 | 0 | 100 | 100 | 18 | 100 | 100 | 24 | 99.6 | 1 | 10 | 0 | 0 | 0 | 2
13 | CN(C)Cc1ccc(-c2ccc3c(Nc4ccc(Oc5ccccn5)cc4)ccnc3c2)o1 [GW567148] | 0 | 0 | 38 | 45 | 69 | 0 | 0 | 4 | 0 | 13 | 0 | 0 | 53 | 0 | 79 | 1 | 0 | 60 | 0 | 53
14 | Cc1occc1-c1ncc(OC[C@@H](N)Cc2c[nH]c3ccccc23)cc1-c1ccc2[nH]nc(C)c2c1.O=C(O)C(F)(F)F [GSK682037] | 14 | 0 | 0 | 5 | 1 | 67 | 95 | 0 | 0 | 15 | 0 | 26 | 94.3 | 0 | 0 | 9 | 29 | 0 | 0 | 49
15 | COc1cc(Nc2nccc(-c3c(-c4cccc(NC(=O)c5c(F)cccc5F)c4)nn4ncccc34)n2)cc(OC)c1OC [GSK327238] | 0 | 43 | 100 | 95.2 | 2 | 100 | 8 | 0 | 0 | 23 | 33 | 16 | 100 | 0 | 86 | 71 | 42 | 65 | 0 | 49
16 | Cn1cc(-c2[nH]c3cc(NC(=O)[C@H](N)C4CCCCC4)cc4c3c2C=NNC4=O)cn1 | 24 | 99.4 | 0 | 39 | 94.8 | 0 | 82 | 99.6 | 99.9 | 79 | 0 | 92.3 | 81 | 0 | 25 | 1 | 56 | 11 | 12 | 14
17 | O=C(Nc1ccccc1F)NC1CCN(c2ccnc(Nc3ccc(F)cc3)n2)CC1 [GSK1379800] | 0 | 0 | 0 | 31 | 24 | 4 | 0 | 0 | 0 | 4 | 12 | 0 | 47 | 0 | 0 | 0 | 0 | 5 | 0 | 5
18 | COc1cc(Nc2nccc(N3CCC(NC(=O)c4cc5ccccc5s4)C3)n2)cc(OC)c1OC (centres unmarked) [GSK1379760] | 14 | 0 | 0 | 39 | 31 | 5 | 0 | 0 | 0 | 0 | 33 | 19 | 45 | 0 | 3 | 9 | 0 | 7 | 0 | 5
19 | COc1ccc(Nc2nccc(NCCNC(=O)c3cc4ccccc4s3)n2)cc1 [GSK1379896] | 0 | 0 | 0 | 15 | 0 | 0 | 0 | 0 | 0 | 0 | 0 | 5 | 19 | 0 | 0 | 8 | 0 | 0 | 0 | 0
